Consider 22 compounds from PubChem BioAssay (NCATS).

Calls of active or inactive are those of the source. Calls follow the shape of the dose curve; as a rule, active = well fitted curve in the direction sought with a large enough effect; inactive = no such curve, though single readings can be large or run the other way.

For this assay, the target named is Alpha-galactosidase (Coffea arabica) (UniProt Q42656). The assay can be described thus: Counterscreen for Glucocerebrosidase Inhibitors: qHTS Assay for Coffee Bean alpha-Galactosidase at pH 5.9 (AID 998).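 Also: plate controls were uninhibited enzyme for no effect and no-enzyme basal signal for full effect.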 Conditions: coffee bean alpha-galactosidase enzyme assay; series mostly up to 76.9 µM; activity, negative = inhibition: at the top concentration. Put shortly: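 Fluorogenic 4-MU substrate hydrolysis, 80 uM substrate and 2 nM coffee bean alpha-galactosidase, pH 5.9 citrate buffer, 20 min at room temperature, then NaOH/glycine stop. Titration 0.7 nM–77 uM, normalized to no-enzyme and enzyme controls, AC50 via Hill equation.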
Sequence of Alpha-galactosidase (Coffea arabica) (Q42656 whole entry, looked up): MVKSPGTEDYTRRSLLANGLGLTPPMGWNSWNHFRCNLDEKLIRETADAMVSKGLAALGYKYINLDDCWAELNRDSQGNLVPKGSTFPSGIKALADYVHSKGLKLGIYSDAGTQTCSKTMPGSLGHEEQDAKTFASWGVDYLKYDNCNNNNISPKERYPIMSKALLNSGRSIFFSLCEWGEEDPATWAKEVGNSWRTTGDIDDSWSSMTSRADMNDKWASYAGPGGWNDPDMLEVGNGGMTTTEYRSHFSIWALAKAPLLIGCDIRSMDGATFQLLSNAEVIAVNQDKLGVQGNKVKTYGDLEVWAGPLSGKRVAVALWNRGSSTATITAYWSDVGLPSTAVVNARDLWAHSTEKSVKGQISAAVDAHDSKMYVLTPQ
With `FC(F)(F)c1cc(CO[C@@H]2CCCN[C@H]2c2ccccc2)cc(C(F)(F)F)c1`, the “activity, negative = inhibition” value was -12.5% (inactive).
Under `C[C@@H]1c2cccc(O)c2C(O)=C2C(=O)[C@@]3(O)C(O)=C(C(N)=O)C(=O)[C@@H](N(C)C)[C@@H]3[C@@H](O)[C@@H]21` stands -7.1% (inactive); under `C[C@@]12CCC(=O)C=C1CC[C@@H]1[C@@H]2[C@H](O)C[C@]2(C)[C@@H]1CC[C@]2(O)C(=O)COC(=O)CCC(=O)O`, 3.29% (inactive).
The value for `S=C(Nc1ccccc1)Nc1nccs1` was 1.1% (inactive); that for `CN1CCc2cc(O)c(O)cc2[C@H](c2ccccc2)C1` was 0.711% (inactive).
Under `CO[C@]1(C2=NCCN2)COc2ccccc2O1` stands -2.37% (inactive); under `O=c1ccn([C@@H]2O[C@@H](COP(=O)(O)OP(=O)(O)O)[C@H](O)[C@@H]2O)c(=O)[nH]1`, 1.08% (inactive); under `O=C(/C=C\c1ccc(O)cc1)c1ccc(O)cc1O`, -6.71% (inactive).
`CCOC(=O)C1=C(C)NC(C)=C(C(=O)OC)[C@H]1c1cccc(Cl)c1Cl`: the “activity, negative = inhibition” value is -5.83% (inactive).
The value for `CN1CCc2cccc3c2[C@@H]1Cc1ccc(O)c(O)c1-3` was -2.19% (inactive); that for `CC(=O)S[C@@H]1CC2=CC(=O)CC[C@@]2(C)[C@H]2CC[C@]3(C)[C@H](CC[C@@]34CCC(=O)O4)[C@H]12` was -0.724% (inactive); that for `CC1=C(C(=O)O)N2C(=O)[C@@H](NC(=O)[C@@H](N)c3ccccc3)[C@@H]2SC1` was -4.58% (inactive).
With `C[C@H](N=C(NC#N)Nc1ccncc1)C(C)(C)C`, the “activity, negative = inhibition” value is -0.722% (inactive).
The value for `C[C@H]1CN(S(=O)(=O)c2cccc3cnccc23)CCN1` was -3.4% (inactive).
Under `CCNC(=O)[C@@H]1O[C@@H](n2cnc3c(N)nc(NCCc4ccc(CCC(=O)O)cc4)nc32)[C@H](O)[C@@H]1O` stands -0.713% (inactive); under `N[C@H](Cc1ccc(F)cc1)C(=O)O`, 2.27% (inactive).
The value for `N[C@@H](CO)C(=O)O` was 1.41% (inactive); that for `CSC(N)=NCCC[C@@H](N)C(=O)O` was 1.11% (inactive); that for `COc1cc2nc(N3CCN(C(=O)[C@H]4CCCO4)CC3)nc(N)c2cc1OC` was 1.42% (inactive).
Turning to `CC(C)[C@H]1C(=O)C(C(N)=O)=C(O)[C@]2(O)C(=O)C3=C(O)c4c(O)ccc(N(C)C)c4C[C@H]3C[C@@H]12`, the “activity, negative = inhibition” value is -3.92% (inactive).
The value for `Nc1ccc(CCNc2ncnc3c2ncn3[C@@H]2O[C@@H](CO)[C@H](O)[C@@H]2O)cc1` was 2.01% (inactive); that for `CC(=O)O[C@@H](C)C[N+](C)(C)C` was 4.13% (inactive).
